FEN1 inh-1 = inhibitors of human flap endonuclease 1; Potency, µM (titrated, usually from 114 µM), actives largely listed as inhibitors; P39748; Recombinant FEN1 flap cleavage, fluorescence, 15 min; 390,000 compounds, 0.35% hits; also: nearly all actives have a fitted effect of over 65% in size
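Compounds are tested as a concentration series against 10 nM FEN1; after a 15 min room-temperature preincubation, 50 nM substrate starts cleavage, with plate reads at 0 and 15 min. Normalized responses are fitted by a Hill equation.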
POLB inh = DNA polymerase beta (human) inhibition | Pol beta primer extension/strand displacement, fluorescence kinetic | 340,000 compounds, 1.3% hits | Potency, µM (series often up to 114 µM), hits mostly inhibitors | AID 485314 | P06746
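Kinetic readout of DNA synthesis with strand displacement by Pol beta. Compound and 10 nM enzyme sit 15 min at room temperature; 50 nM substrate starts the reaction, read immediately and at 10 min.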
POLH inh = DNA polymerase eta (human) inhibition. Potency, µM (highest dose often 114 µM), actives largely listed as inhibitors. AID 588591. recombinant Pol eta, fluorescent DNA replication assay. 390,000 compounds, 1.2% hits. Q9Y253
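Pol eta (10 nM) was preincubated with compounds for 15 min at room temperature, after which fluorescent replication substrate (50 nM final) was added to start the reaction. Fluorescence was read kinetically at 0 and 10 min.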
POLK inh = DNA polymerase kappa (human) inhibition | Q9UBT6 | purified Pol kappa, fluorescent DNA synthesis assay, 10 min | Potency, µM (series often up to 107 µM), actives largely listed as inhibitors | 400,000 compounds, 0.53% hits | AID 588579
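Fluorescent qHTS in 1536-well format: enzyme (10 nM) and compound sat 15 min at room temperature before 50 nM substrate (final) was added. Signal taken at 0 and 10 min; no-enzyme buffer wells were negative controls.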
POLI inh = DNA polymerase iota (human) inhibition | Q9UNA4 | Pol iota fluorescent replication assay, 10 min | Potency, µM (top dose mostly 115 µM), usual class: inhibitors | 390,000 compounds, 1% hits | AID 588590
Target sequence (Q9UNA4 whole entry, looked up): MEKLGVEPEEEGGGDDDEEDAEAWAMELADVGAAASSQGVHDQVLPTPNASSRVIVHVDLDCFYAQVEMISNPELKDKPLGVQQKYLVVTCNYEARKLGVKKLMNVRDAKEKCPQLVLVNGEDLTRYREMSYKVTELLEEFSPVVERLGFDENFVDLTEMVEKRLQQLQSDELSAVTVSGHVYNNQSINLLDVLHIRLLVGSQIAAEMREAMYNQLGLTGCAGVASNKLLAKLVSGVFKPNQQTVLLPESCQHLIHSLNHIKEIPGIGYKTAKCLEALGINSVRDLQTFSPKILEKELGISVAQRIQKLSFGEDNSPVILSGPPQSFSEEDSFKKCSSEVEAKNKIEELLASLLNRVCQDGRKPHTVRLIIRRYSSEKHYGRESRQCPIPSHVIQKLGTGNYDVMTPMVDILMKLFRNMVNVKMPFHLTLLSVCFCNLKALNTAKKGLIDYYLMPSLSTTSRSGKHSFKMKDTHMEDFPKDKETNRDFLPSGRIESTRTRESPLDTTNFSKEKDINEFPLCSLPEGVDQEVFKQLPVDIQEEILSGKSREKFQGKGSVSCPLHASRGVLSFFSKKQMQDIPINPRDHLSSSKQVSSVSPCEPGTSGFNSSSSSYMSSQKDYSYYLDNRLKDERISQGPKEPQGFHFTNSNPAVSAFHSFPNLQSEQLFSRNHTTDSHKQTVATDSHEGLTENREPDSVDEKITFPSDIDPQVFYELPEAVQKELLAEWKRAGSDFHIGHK
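Fluorescent replication assay read twice, at 0 min and 10 min after adding 50 nM (final) substrate. Enzyme (10 nM) and compounds were first incubated 15 min at room temperature; enzyme-free buffer wells were negative controls.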
WRN helicase inh-1 = inhibitors of human WRN helicase | 360,000 compounds, 0.46% hits | WRN helicase unwinding, fluorescent forked duplex, kinetic | Potency, µM (doses to about 114 µM), hits mostly inhibitors | Q14191; also: nearly all actives have a fitted effect of over 55% in size
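WRN at 20 nM final preincubated with compound 15 min at room temperature; reaction started with 100 nM fluorophore/quencher forked duplex oligonucleotide and 2 mM ATP final. Unwinding followed kinetically by red fluorescence (ex 525, em 598 nm).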
FEN1 inh-2 = FEN1 inhibition, cherry-pick retest; shares compounds with FEN1 inh-1; FEN1 flap cleavage, TAMRA/BHQ2 fluorogenic DNA substrate; Potency, µM, usual class: inhibitors; 880 compounds, 79% hits; AID 720498; also: nearly all actives have a fitted effect of over 60% in size
WRN helicase inh-2 = WRN helicase inhibition, cherry-pick retest; WRN helicase DNA unwinding, fluorescence kinetic; AID 720497; Potency, µM (highest dose often 57.1 µM), hits mostly inhibitors; 610 compounds, 63% hits; shares compounds with WRN helicase inh-1; also: nearly all actives have a fitted effect of over 65% in size
TO displacement = DNA binding via thiazole orange displacement | shares compounds with WRN helicase inh-1 | thiazole orange DNA binding displacement, fluorescence | Potency, µM (top dose mostly 57.1 µM), hits mostly inhibitors | 610 compounds, 10% hits | AID 720499;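 also: drop in dye fluorescence marks compound binding to DNA; nearly all actives have a fitted effect of over 60% in size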
BLM counter = blocks human BLM helicase in WRN counterscreen. Potency, µM (top dose mostly 57.1 µM), most hits filed as inhibitors. shares compounds with WRN helicase inh-1. Recombinant BLM helicase DNA unwinding, red fluorescence. 610 compounds, 60% hits. AID 720503; also: nearly all actives have a fitted effect of over 60% in size
A number is an active result; . = inactive; ? = inconclusive; / = not tested or not shown. Shown are actives, neighbours in structure and some others; about 2.4% of the full set was active somewhere. Calls follow the shape of the dose curve; as a rule, active = well fitted curve in the direction sought with a large enough effect; inconclusive = small, poorly fitted or top-dose-only effect, or another doubt; inactive = no such curve, though single readings can be large; an effect the other way counts as inactive or inconclusive.

SMILES | FEN1 inh-1 | POLB inh | POLH inh | POLK inh | POLI inh | WRN helicase inh-1 | FEN1 inh-2 | WRN helicase inh-2 | TO displacement | BLM counter
Cc1ccc2c(c1)c(/C=C/c1cc[n+](C)cc1)c(C)n2C | ? | ? | . | . | ? | 39.8µM | 33.8 | 21.5µM | . | .
COc1cc(/C=C2\SC(=S)N(NC(=O)c3ccncc3)C2=O)ccc1O | ? | . | ? | . | 22.4µM | 50.1µM | 75.7 | / | / | /
CCCCc1nn2c(=O)cc(COC(=O)c3cccc(Cl)c3)nc2s1 | . | . | . | . | . | / | / | / | / | /
COc1ccc(NC(=O)c2cc3c(-c4ccc(OC)c(OC)c4)nn(C)c3s2)cc1OC | 11.2µM | 28.2µM | ? | ? | ? | 11.9µM | 10.7 | 13.6µM | . | 13.6µM
CCCOc1ccc(C(=O)N(Cc2ccco2)Cc2ccco2)cc1 | . | . | ? | . | . | / | / | / | / | /
COc1cc(/C=C2\SC(=S)N(NC(=O)c3ccccc3OC)C2=O)ccc1O | ? | 17.8µM | ? | . | 50.1µM | 15.8µM | ? | / | / | /
CC(=O)Nc1ccc(S(=O)(=O)Nc2nc3ccccc3nc2Nc2ccc(S(N)(=O)=O)cc2)cc1 | . | . | . | . | . | . | / | / | / | /
COc1cc(/C=C2\SC(=S)N(NC(=O)c3ccc(O)c(OC)c3)C2=O)ccc1O | ? | ? | ? | . | 22.4µM | 39.8µM | 42.6 | 19.2µM | . | 19.2µM
CC[n+]1c(/C=C/C=C/N(C(C)=O)c2ccccc2)sc2cc(OC)ccc21 | 50.1µM | 15.8µM | ? | 35.5µM | ? | ? | 42.6 | 24.1µM | . | 21.5µM
Nc1ccc2nc(-c3cccc(-c4nc5ccc(N)cc5[nH]4)c3)[nH]c2c1 | ? | ? | ? | 35.5µM | ? | 39.8µM | 37.9 | ? | 17.1µM | ?
CN(C)CCNc1ccc(CO)c2sc3ccc(O)cc3c(=O)c12 | 22.4µM | / | ? | ? | 79.4µM | ? | 16.9 | 24.1µM | 21.5µM | ?
COc1cc(C(CCN2CCCCC2)c2c(OC)cc(OC)c3c(-c4ccccc4)cc(=O)oc23)cc(OC)c1OC (centres undefined) | . | ? | . | . | . | . | / | / | / | /
CCOC(=O)c1c(S(=O)(=O)N2CCC(C(=O)Nc3cccc(C)n3)CC2)c(C)n(C)c1C | . | . | . | . | . | / | / | / | / | /
Cc1ccc(CNC(=O)c2cnn(-c3cccc(C)c3)c2C2CCN(C(=O)OC(C)(C)C)CC2)cc1 | . | . | . | . | . | / | / | / | / | /
CCOc1cc(/C=C2\SC(=S)N(NC(=O)c3cccnc3)C2=O)ccc1O | ? | ? | ? | . | 28.2µM | 56.2µM | 84.9 | / | / | /
CCOc1cc(/C=C\c2nc(O)c([N+](=O)[O-])c(=O)[nH]2)ccc1OC(C)CC (centres undefined) | . | . | . | . | ? | . | / | / | / | /
CC(Sc1nnc(-c2cccs2)n1-c1ccccc1)C(=O)NCc1ccco1 (centres undefined) | . | . | ? | . | . | . | / | / | / | /
COc1cc(/C=C2/SC(=S)N(c3c(C)n(C)n(-c4ccccc4)c3=O)C2=O)ccc1O | ? | 28.2µM | ? | . | 28.2µM | ? | ? | / | / | /
O=C(O)CN1C(=O)S/C(=C\c2ccc3c(c2)OCO3)C1=O | . | / | . | . | . | . | / | / | / | /
Cc1cccc(N=C2NC(=O)/C(=C\c3cccs3)S2)c1 | . | . | ? | . | . | . | / | / | / | /
CCc1ccc(N2CCn3c2nc2c3c(=O)n(CCc3ccccc3)c(=O)n2C)cc1 | . | . | . | . | . | / | / | / | / | /
CC[C@H](C)[C@H](NC(=O)[C@H](CC(C)C)NC(=O)[C@@H](N)CO)C(=O)NCC(=O)N[C@@H](CCCN=C(N)N)C(=O)N[C@@H](CC(C)C)C(=O)O | / | / | / | . | / | / | / | / | / | /
COc1cc(/C=C2/SC(=S)N(Cc3ccccc3)C2=O)ccc1O | ? | 10µM | ? | ? | 39.8µM | 8.91µM | 84.9 | / | / | /
O=C(COc1ccc(Cl)cc1)OCc1cc(=O)n2nc(C3CCCCC3)sc2n1 | . | . | . | . | . | / | / | / | / | /

Source: PubChem BioAssay
